GLP1R cytotox – cytotoxic in the GLP-1 receptor inverse agonist counter-screen. Potency, µM (series often up to 38.3 µM), most hits filed as inhibitors. 410,000 tested, 0.13% active. HEK293 cAMP-luciferase reporter cells, luminescence, 24 h;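 note: loss of luciferase light is scored as toxicity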
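Quantitative HTS format, 1536 wells, 200 cells/uL seeded. Compounds: 23 nL, 24 h, 37 °C. Detection: luciferase reagent, luminescence at 12 min RT; decreased signal taken as cytotoxic.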
Mito fusion yeast – mitochondrial division inhibition or fusion activation; 320,000 tested, 0.23% active; AID 485298; Potency, µM (top dose mostly 46.1 µM), actives largely listed as activators; S. cerevisiae fusion-defective mutant growth rescue, CellTiterGlo 48 h; note: nearly all actives have a fitted effect of over 45% in size
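Compounds are tested for their ability to restore growth of mitochondrial fusion-defective yeast strains at non-permissive 37C in YPEG medium over 48 hours. Viability is quantified by luciferase luminescence.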
GLP-1R inv ag – acts as inverse agonist at human GLP-1 receptor. HEK293 GLP-1R CRE-luciferase, luminescence, 24 h; GLP-1R form is constitutively active. Potency, µM (series often up to 38.3 µM), usual class: inhibitors. 410,000 tested, 1.6% active. AID 624417; note: nearly all actives have a fitted effect of over 55% in size
Target sequence (P43220 whole entry, looked up): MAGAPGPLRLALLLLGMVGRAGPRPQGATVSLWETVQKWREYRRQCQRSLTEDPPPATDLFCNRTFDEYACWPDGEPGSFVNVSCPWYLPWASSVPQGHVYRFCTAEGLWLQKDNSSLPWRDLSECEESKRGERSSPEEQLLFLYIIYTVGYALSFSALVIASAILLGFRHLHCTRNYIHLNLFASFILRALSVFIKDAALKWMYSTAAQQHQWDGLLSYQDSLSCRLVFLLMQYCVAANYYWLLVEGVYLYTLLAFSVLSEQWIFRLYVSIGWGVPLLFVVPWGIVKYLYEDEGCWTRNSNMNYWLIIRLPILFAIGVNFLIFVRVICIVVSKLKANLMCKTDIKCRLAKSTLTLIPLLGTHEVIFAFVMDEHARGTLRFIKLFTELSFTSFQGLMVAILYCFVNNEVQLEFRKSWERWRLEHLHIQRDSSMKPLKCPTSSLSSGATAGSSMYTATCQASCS
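Stable HEK293 clone (constitutively active GLP-1R + cAMP-response luciferase); 200 cells/uL plated, 12 h pre-culture, compound 24 hr, 37 deg C/5% CO2; detection reagent 12 min RT; luminescence.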
BRCA1 expr up – increases BRCA1 expression; MCF7-BRCA1-FFLuc reporter, luminescence, 48 h; response scale: scaled: vehicle 0%, 10 µM genistein 100%; Potency, µM (top dose mostly 46.1 µM), usual class: activators; 380,000 tested, 1.1% active; AID 624202; note: nearly all actives have a fitted effect of over 80% in size
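Reporter cells (MCF7, BRCA1 promoter-firefly luciferase) received library compounds across a concentration series for 48 h. End-point luminescence was measured and concentration-effect curves derived after normalization.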
GLP1R ag – activates the human GLP-1 receptor; 380,000 tested, 0.007% active; Potency, µM (titrated, usually from 45.6 µM), hits mostly activators; P43220; HEK293 GLP-1R CRE-luciferase, luminescence, 4-6 h; cells express a hypersensitive GLP-1R form
Of the large screens only hits and unclear results are named; the others gave an inactive call; ! = not confirmed by another sample. A selection: hits, their analogues and other compounds. The true share with any hit is near 2.8%. Calls come from the whole dose curve; as a rule, active = well fitted curve in the direction sought with a large enough effect; inconclusive = small, poorly fitted or top-dose-only effect, or another doubt; inactive = no such curve, though single readings can be large; an effect the other way counts as inactive or inconclusive.

O=C(CCNC(=O)c1ccccc1Cl)Nc1nc(-c2ccccc2Cl)cs1	GLP-1R inv ag 7.94µM
CCNC(=O)c1ccc2c(c1)nc1n2CCCCC1	none (no result: Mito fusion yeast, BRCA1 expr up, GLP1R ag)
O=C(c1ccccc1)C1N=NCC1c1ccc(Cl)cc1 (configuration not stated)	GLP-1R inv ag 10µM (no result: Mito fusion yeast)
O=C(Cn1c2c(c(-c3ccccc3)cc1=O)CCCC2)N1CCCCCC1	Mito fusion yeast inconclusive, GLP-1R inv ag 13µM
O=[N+]([O-])c1ccc(Nc2nc(N/N=C/c3cccc(F)c3)nc(N3CCCC3)n2)cc1	Mito fusion yeast 16µM, GLP-1R inv ag inconclusive
O=C(NCC(c1cccnc1)N1CCOCC1)C(=O)Nc1ccc(Cl)cc1 (configuration not stated)	none (no result: Mito fusion yeast, BRCA1 expr up, GLP1R ag)
C/C(=N\NC(=S)NC(C)C)c1ccc2c(c1)OCCO2	GLP1R cytotox 4.5µM, GLP-1R inv ag 10µM
COc1ccc(CNCCC(c2ccc(OC(C)C)cc2)c2ccccc2OC)cc1 (configuration not stated)	GLP1R cytotox inconclusive, GLP-1R inv ag 5.6µM
CC(=O)/C(=C(/O)c1ccccc1)c1nc2ccccc2[nH]1	none
Cc1ccc(CCNC(=O)c2ccc3c(c2)nc2n3CCOC2)cc1	none (no result: Mito fusion yeast, BRCA1 expr up, GLP1R ag)
COc1ccccc1C(C[N+](=O)[O-])c1c(N)n(C)c(=O)n(C)c1=O (configuration not stated)	GLP1R cytotox inconclusive, GLP-1R inv ag 2.8µM
Cc1ccc(S(=O)(=O)N2CCC(=O)N(C(COCc3ccc(Cl)cc3)Cc3ccccc3)CC2)cc1 (configuration not stated)	GLP-1R inv ag 11µM
COc1ccccc1NC(=O)c1cn(-c2ccccc2)nc1-c1ccccc1	GLP-1R inv ag inconclusive (no result: Mito fusion yeast, BRCA1 expr up, GLP1R ag)
CC(=NNc1ccc([N+](=O)[O-])cn1)c1ccccc1	BRCA1 expr up 10µM (no result: Mito fusion yeast)
COc1ccccc1NS(=O)(=O)c1ccc(C)c(C(=O)NC2CCN(Cc3ccccc3)CC2)c1	GLP-1R inv ag 11µM
COc1c(/C=N/Nc2nc(N3CCCCC3)nc(N3CCCCC3)n2)cccc1[N+](=O)[O-]	none
CCCN(C(=O)CSc1nc2c(cnn2-c2ccccc2)c(=O)[nH]1)C1CCS(=O)(=O)C1 (configuration not stated)	none
O=C(Nc1cccc(-c2ccc(N3CCOCC3)nn2)c1)c1ccccc1Cl	BRCA1 expr up 2.5µM
Cc1ccc(NC(=O)c2ccoc2C)cc1C	Mito fusion yeast inconclusive, BRCA1 expr up 6.3µM
CCc1nnc(NC(=O)c2cccc(NC(=O)C(C)C)c2)s1	BRCA1 expr up 11.2µM
NNc1nc2c(Cl)ccc(Cl)c2s1	GLP-1R inv ag inconclusive
CCC(CC)CN1C(Nc2ccccc2)=NC[C@@H]1C	none
CC(/C=N\NC(=O)c1ccc(C)nc1)=C\c1ccccc1	none
CC1CN(C(=O)COC(=O)c2ccc(Cl)c(S(=O)(=O)N3CCCCC3)c2)CC(C)O1 (configuration not stated)	none
Cc1ccc2c(CN3CCC(C)CC3)cc(=O)oc2c1	BRCA1 expr up 3.2µM
Cc1cc2nc(N3CCN(C(=O)c4ccco4)CC3)sc2cc1C	BRCA1 expr up inconclusive
Cc1cccc(C(=O)Nc2nc(C)c(C(=O)Nc3ccc4c(c3)CCC4)s2)c1	GLP1R cytotox inconclusive
CCCC(=O)NC(=S)Nc1ccc(S(=O)(=O)Nc2ccc(OCC)cc2)cc1	GLP1R cytotox inconclusive, Mito fusion yeast 16µM, GLP-1R inv ag inconclusive
COC(=O)[C@@H]1CCCN1C(=O)CCc1nnc(CCc2c[nH]c3ccccc23)o1	none
COC(=O)c1ccc(NC(=O)CN2CCN(S(=O)(=O)c3ccc(Br)cc3)CC2)cc1	GLP-1R inv ag 3.5µM!
CC(C)=CCC/C(C)=C/CC(C)(C)CNCCN1CCNCC1	none (no result: GLP1R cytotox, GLP-1R inv ag, BRCA1 expr up, GLP1R ag)
NC(=O)NCCc1ccccc1	none
COc1cccc(C2=Cc3ccc(F)cc3C(CC(C)=O)N2c2ccc(C#CC3(O)CCCCC3)cc2)c1 (configuration not stated)	GLP-1R inv ag 5µM (no result: Mito fusion yeast)
Cc1ccc(-n2c(C)nn(CCOc3ccccc3)c2=O)cc1	BRCA1 expr up 6.3µM
CN(C)S(=O)(=O)Oc1ccsc1C(=O)Nc1cccc(Cl)c1	none
CCOC(=O)C1CCN(S(=O)(=O)CCNC(=O)c2ccc3c(c2)OCO3)CC1	none
CC(C)(C)c1ccc(C(=O)NCc2nnc(SCC(=O)NCc3ccco3)o2)cc1	none
COc1ccc(COc2ccc3c(C)cc(=O)oc3c2)cc1	BRCA1 expr up 2.5µM
O=C(N/N=C/c1ccc(O)cc1)c1cc[n+](Cc2ccccc2)cc1	none
CCCCCCCCCCCCCCCC[N+](C)(C)CC	GLP-1R inv ag 11µM
O=C(NC1CCN(Cc2ccccc2)CC1)c1cccc(S(=O)(=O)Nc2ccc(F)cc2)c1	GLP1R cytotox 11µM, GLP-1R inv ag 7.1µM
Cc1sc2ncn(CC(=O)NC3CCCCC3)c(=O)c2c1C	none
CC(C)=CCc1c(O)cc(O)c2c(=O)c3c(CC=C(C)C)c(O)ccc3oc12	GLP1R cytotox inconclusive, GLP-1R inv ag 10µM (no result: Mito fusion yeast)
OCC1(Cc2cccc(C(F)(F)F)c2)CCN(Cc2cc(F)cc(F)c2)CC1	GLP1R cytotox inconclusive, GLP-1R inv ag inconclusive
CCc1cc2c(=O)n(CC(C)C)cnc2s1	BRCA1 expr up 11µM
COC(=O)[C@@H]1CCCN1C(=O)CCc1nnc(CCC2CCCCC2)o1	BRCA1 expr up 11µM
Cc1[nH]c2ccccc2c1Cc1nnc(SCc2ccccc2)o1	GLP-1R inv ag 11µM
CCN(CC(O)COCc1ccc(Cl)cc1)C1CCCCC1 (configuration not stated)	none
CC(=O)c1ccc(OCc2cc(C(=O)N3CC[C@@H]4CCCC[C@H]4C3)no2)cc1	GLP-1R inv ag inconclusive, BRCA1 expr up 3.16µM
CN(C)CCNC(=O)C12CC3(C)CC(C)(CC(C)(C3)C1)C2	GLP-1R inv ag 8.9µM
Cn1c(-c2ccc(C(C)(C)C)cc2)n[nH]c1=S	BRCA1 expr up 20µM
O=[N+]([O-])c1cccc(/C=N/Nc2nc(N3CCOCC3)nc(N3CCOCC3)n2)c1	none
CC(C(=O)Nc1ccc(C#N)cc1)N(C)CC(=O)Nc1ccccc1Br (configuration not stated)	GLP-1R inv ag 11µM
CCS(=O)(=O)N1Cc2ccccc2CC1C(=O)OCC(=O)Nc1ccc(SC(F)F)cc1 (configuration not stated)	GLP-1R inv ag inconclusive
CCN(CC)C(=O)c1sc2c(c1C)c(=O)n(-c1ccc(C)c(C)c1)c(=O)n2CC(=O)NCC1CCCO1 (configuration not stated)	none
O=C(COC(=O)c1ccc(O)cc1O)NC12CC3CC(CC(C3)C1)C2	GLP-1R inv ag inconclusive
Cc1cccc(NCc2ccc(O)c3ncccc23)c1C	GLP1R cytotox inconclusive
Cn1c(-c2ccc(F)cc2)cnc1NCc1cc2c(cc1[N+](=O)[O-])OCO2	GLP-1R inv ag inconclusive
CC12CC(NC(=O)N1c1cccc(C(=O)NCc3ccc4c(c3)OCO4)c1)c1cc(Cl)ccc1O2 (configuration not stated)	GLP1R cytotox inconclusive, GLP-1R inv ag 1.6µM
S=C1SCN(Cc2cccs2)CN1Cc1cccs1	GLP1R cytotox inconclusive, GLP-1R inv ag inconclusive (no result: Mito fusion yeast)
O=C(NCc1cccnc1)C1CCCN1S(=O)(=O)c1ccc(Cl)cc1 (configuration not stated)	none

Bioassay records (PubChem)
